The values below come from PubChem BioAssay AID488969 (Vanderbilt High Throughput Screening Facility, 2010).

The structures appear in SMILES notation. Over roughly 110,000 compounds, “z-score” has its median near -0.1; the highest 2% begin near 2. The sample as a whole holds a higher share of the highest values than the screen did. Calls of active or inactive are those of the source.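 The calls were made as follows: active = z-score in the third read window above 3 or below -3; inactive = the rest.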

Chain of Metabotropic glutamate receptor 8 (Rattus norvegicus) (P70579 whole entry, looked up): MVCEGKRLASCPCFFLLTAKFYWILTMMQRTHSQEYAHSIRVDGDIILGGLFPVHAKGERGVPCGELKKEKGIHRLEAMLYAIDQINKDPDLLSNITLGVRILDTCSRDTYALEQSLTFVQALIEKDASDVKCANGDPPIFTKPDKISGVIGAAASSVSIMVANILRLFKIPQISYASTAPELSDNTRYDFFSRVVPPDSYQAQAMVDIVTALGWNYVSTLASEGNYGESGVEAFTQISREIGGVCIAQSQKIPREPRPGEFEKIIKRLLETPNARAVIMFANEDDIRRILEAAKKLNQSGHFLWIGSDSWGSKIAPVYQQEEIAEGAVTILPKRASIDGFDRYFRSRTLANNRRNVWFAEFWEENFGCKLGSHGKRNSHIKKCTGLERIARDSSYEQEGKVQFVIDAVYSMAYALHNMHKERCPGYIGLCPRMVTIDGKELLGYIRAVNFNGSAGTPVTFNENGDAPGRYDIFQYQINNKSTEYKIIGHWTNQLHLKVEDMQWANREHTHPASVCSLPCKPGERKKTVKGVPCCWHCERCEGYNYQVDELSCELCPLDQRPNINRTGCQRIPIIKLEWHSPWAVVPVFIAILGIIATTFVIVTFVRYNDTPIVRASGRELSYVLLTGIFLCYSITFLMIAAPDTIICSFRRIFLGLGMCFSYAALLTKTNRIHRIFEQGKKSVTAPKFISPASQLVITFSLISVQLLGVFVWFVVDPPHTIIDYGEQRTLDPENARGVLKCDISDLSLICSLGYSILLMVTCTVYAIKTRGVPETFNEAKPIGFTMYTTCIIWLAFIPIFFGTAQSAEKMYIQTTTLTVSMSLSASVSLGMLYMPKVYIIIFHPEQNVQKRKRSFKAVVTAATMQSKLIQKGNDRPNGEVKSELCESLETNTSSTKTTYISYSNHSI

The assay has as its target Metabotropic glutamate receptor 8 (Rattus norvegicus) (UniProt P70579). Description: rat mGluR8 modulators via GIRK flux, primary screen, cell-based, thallium flux, HTS (AID 488969). The following applies: HEK293 rat mGluR8, GIRK (G protein-gated inwardly rectifying potassium channel) thallium flux, FluoZin2; at 10 µM; stronger effect = higher value; submaximal glutamate (EC20) added with thallium.
In the case of `CN(C)S(=O)(=O)c1cccc(NC(=O)COC(=O)CCSc2ccc(Cl)cc2)c1`, the z-score is 0.722.

Regarding `CSc1ccc(N2CCN(CCCNC(=O)Nc3ccccc3F)CC2)cc1`, the z-score is 0.699.

Molecule `O=C(O)CCc1ccc(-c2ccc(F)cc2)n1NC(=O)c1ccco1` yielded a z-score of 0.168.

For `Cc1cccc2sc(NC(=O)Cn3cccc3)nc12`, the z-score was 13.9 (active).

In the case of `COc1ccc(/C=N\NC(=O)/C(=C\Nc2nccc(C)n2)NC(=O)c2ccccc2)cc1`, the z-score was determined as -0.263.

As to `O=C(O)C1CCCN1C(=O)c1cccs1` (centres undefined), the z-score was 0.319.

`C=CCNC(=S)NC1CC(C)(C)NC(C)(C)C1` showed a z-score of 0.609.

The molecule `COc1cccc(NC(=O)c2ccc(-n3cccn3)nc2)c1` showed a z-score of 0.109.

`Cc1occc1-c1nnc(SCC(=O)NC(C)(C)C)n1C(C)c1ccccc1` (centres undefined) had a z-score of 0.32.

Regarding `Cc1ccccc1C(=O)NC(=S)Nc1sc2c(c1C#N)CCCC2`, the z-score is 5.02 (active).

For the molecule `O=C(NC(=S)Nc1nc2ccccc2s1)c1ccco1`, the z-score is 8.72 (active).

Take `C(=N\c1nccs1)/c1c[nH]c2ccccc12`: the z-score worked out at -0.861.

In turn, `OC(CNCC1CCCO1)Cn1c2ccc(Cl)cc2c2cc(Cl)ccc21` (centres undefined) returned a z-score of 0.381.

Turning to `Cc1cc(Cl)c(S(=O)(=O)N2CCCCCC2)cc1OCC(N)=O`, the z-score was 1.66.

`CCOC(=O)c1ccc(S(=O)(=O)NCC(c2ccc(N(C)C)cc2)c2c[nH]c3ccccc23)cc1` (centres undefined) returned a z-score of 0.201.

Take `COc1cc(C)c(Br)cc1S(=O)(=O)N1CCCC1`: the z-score amounted to 0.188.

With `COc1ccc(N2C(=O)CC(c3ccc(OC(C)C)cc3)C2=O)cc1` (centres undefined), the z-score is -0.209.

Take `O=C1CCC(/C=C/c2ccccc2)=NN1Cc1ccccc1Cl`: the z-score was found to be -0.293.

Molecule `CCC(C)C(=O)Nc1nc(C)c(-c2csc(Nc3ccccc3OC)n2)s1` (centres undefined) showed a z-score of -0.407.

`O=C1NC(=O)C2(COC(c3cccnc3)OC2)S1` (centres undefined) gave a z-score of 2.49.

In the case of `O=C(Nc1nnc(-c2ccc3c(c2)OCCO3)o1)c1ccc(Cc2ccccc2)cc1`, the z-score was -0.048.

In the case of `CCOc1c(OC(C)=O)ccc(/C=C/c2ccc3cccc(OC(C)=O)c3n2)c1[N+](=O)[O-]`, the z-score came to -0.227.

As to `O=C(Nc1nc2ccc(Cl)cc2s1)c1ccc(Br)o1`, the z-score was 6.8 (active).

As for `CC(=O)Nc1ccc(SCC(=O)c2cc(C)n(-c3ccccc3F)c2C)cc1`, the z-score was 4.45 (active).

Molecule `CS(=O)(=O)N(CC(=O)N1CCN(c2ccccc2)CC1)c1ccc(Cl)c(C(F)(F)F)c1` gave a z-score of -0.0753.

In the case of `COC(=O)n1c(=S)oc2cc(Cl)ccc21`, the z-score came to 2.15.

`CCCCN1C2=C(C(=O)CCC2)C(c2ccc(Cl)c(Cl)c2)C2=C1c1ccccc1C2=O` (centres undefined) gave a z-score of -0.878.

Molecule `CCn1ncc(Cl)c1C(=O)Nc1cc(Cl)ccc1Cl` had a z-score of 0.0474.

The molecule `COC(=O)C1=NN(N=O)C2(CC(=O)N(c3cc(C)cc(C)c3)C2=O)C1` (centres undefined) returned a z-score of -0.194.

For the molecule `CCOc1ccccc1Nc1nnc(Cc2ccccc2Cl)c(=O)[nH]1`, the z-score was 12.8 (active).

For the molecule `Cc1cccc(CC2CC(=O)N(c3ncccn3)C2=O)c1` (centres undefined), the z-score was -0.533.

`O=C(O)C1C2C=CC(C2)C1C(=O)NCCc1ccccc1` (centres undefined) had a z-score of -0.122.

`Cc1cccc2sc(NC(=O)CSCc3ccccc3)nc12`: the z-score was 0.801.

Turning to `CC1(C)CC(=O)CC(=Nc2ccc(C(=O)O)cc2)C1`, the z-score turned out to be 2.15.

Turning to `OCCN1CCN(Cc2cc(Cl)c3cccnc3c2O)CC1`, the z-score is 0.225.

In the case of `COC(=O)c1ccc(N2C(=O)CC(SCCN)C2=O)cc1` (centres undefined), the z-score is -0.299.

`CCN(CC)CCN1C(=O)c2oc3ccccc3c(=O)c2C1c1ccccc1` (centres undefined): the z-score is 3.81 (active).

`Cn1nc(C(F)(F)F)c2cc(NC(=O)OCC(C)(C)C)sc21` registered a z-score of -1.03.

In turn, `O=C(CN1CCCC1)Nc1c2c(nc3ccccc13)N(Cc1ccccc1)CC2` showed a z-score of 1.74.

Turning to `Cc1nnc(N/N=C/c2cc([N+](=O)[O-])c(N3CCC(C)CC3)cc2N2CCC(C)CC2)n1N`, the z-score is 2.68.

`O=C(CSc1nc(-c2cccs2)cc(C(F)(F)F)n1)NCc1ccccc1` yielded a z-score of -0.654.

The molecule `O=C(Cn1nnc(-c2ccccc2)n1)Nc1ccc2c(c1)OCO2` returned a z-score of 0.199.

`O=C(CSc1nc(-c2ccc(F)cc2)cc(C(F)(F)F)n1)NCCN1CCOCC1` gave a z-score of 0.00416.

Take `O=c1[nH]c2ccc(Cl)cc2c(=O)n1Cc1ccco1`: the z-score is 5.27 (active).

As for `O=C(NCc1cccnc1)c1cccc(Cl)c1`, the z-score is 0.278.

`C/C(=N/NC(=O)Cc1cccc2ccccc12)c1cccs1` gave a z-score of -0.221.

For `COc1ccc(CN(Cc2nc3ccccc3c(=O)[nH]2)C(=O)NC2CCCCC2)cc1`, the z-score is -0.301.

The molecule `CC1=CC(=O)C=C(C)C1=NOS(=O)(=O)c1ccccc1` registered a z-score of 0.257.

Consider `Cc1ccc2[nH]c3c(=O)n(CCC4=CCCCC4)cnc3c2c1`, for which the z-score was -0.447.

Regarding `CCOC(=O)N1CCN(C(=O)c2ccc3c(=O)n(Cc4ccc(OC)cc4)c(=S)[nH]c3c2)CC1`, the z-score is -0.232.

Turning to `CN(CC(=O)Nc1ccccc1Br)Cc1nc2ccccc2c(=O)[nH]1`, the z-score came out at 0.733.

Molecule `CN(C)Cc1nc2c(c(=O)[nH]1)C(C)(C)Cc1ccccc1-2` came in with a z-score of 0.00689.

`CCCCOC(=O)c1ccc(NC(=O)c2ccccc2OC)cc1` showed a z-score of -0.0471.

As to `O=C(N/N=C/c1ccc2cccc(OCc3ccccc3)c2n1)c1ccc(Br)cc1`, the z-score was 3.65 (active).

Molecule `CC(C)(C)c1nnc(N/N=C/c2ccc(Br)cc2)n(N)c1=O` showed a z-score of 0.0626.

Molecule `Cn1c(NC(=O)CCc2ccccc2)cc(=O)n(C)c1=O` gave a z-score of -0.492.

The molecule `O=C(CCSCc1ccc(Cl)cc1)NCCc1ccccc1` gave a z-score of -0.0466.

Regarding `Cc1sc2ncnc(SCC(=O)N3CCCC3=O)c2c1C`, the z-score came out at 2.71.

As for `O=C(CSc1nnnn1-c1cccc2c1CCCC2)NC1CCCC1`, the z-score was 5.15 (active).

For `O=C(Nc1ccc2c(c1)OCO2)C1CCN(C(=O)CSc2ncnc3ccccc23)CC1`, the z-score was -0.185.

`COc1ccc(-n2cnc3cc(NC(=O)c4ccco4)ccc32)cc1` returned a z-score of -1.7.

On to `Cc1ccc(C)c(OCC(=O)N/N=C/c2c(C)nn(-c3ccccc3)c2Cl)c1`, for which the z-score stood at 2.98.

`O=C(Nc1ccccc1)N1CCN(c2ccc(C(F)(F)F)cn2)CC1` registered a z-score of -0.362.

The molecule `COC(=O)C(NNc1ccccc1)(NC(=O)c1cccc(F)c1)C(F)(F)F` (centres undefined) showed a z-score of -0.19.

`COc1ccc(CCNC(=O)c2nc3ncccn3n2)cc1OC` displayed a z-score of 0.169.

As to `Cc1cccc(N2CCN(C(=O)Cn3sc4nc(C)cc(C)c4c3=O)CC2C)c1` (centres undefined), the z-score is 0.149.

Regarding `CS(=O)(=O)c1ccc2nc(NC(=O)Nc3ccc(Cl)cc3)sc2c1`, the z-score turned out to be 0.161.

`Fc1cccc(NC(=S)Nc2ccc(Br)cc2)c1` yielded a z-score of 0.843.

For `OCc1ccc(O)c2ncccc12`, the z-score is 0.138.

In turn, `O=C(Nc1nccs1)C1CCCN1S(=O)(=O)c1ccc(Cl)cc1` (centres undefined) registered a z-score of 0.437.

For `O=C(COC(=O)c1ccco1)Nc1nc2ccccc2s1`, the z-score is 0.111.

In the case of `Cc1ccccc1C(=O)NNC(=S)NC(=O)c1ccc(Cl)cc1Cl`, the z-score is 4.35 (active).

With `Oc1oc(-c2ccccc2)nc1C=Nc1cccc2ccccc12`, the z-score is -0.00127.

For the molecule `OCCCN=c1cc(-c2ccccc2)oc2ccc(Cl)cc12`, the z-score is 3.32 (active).

The molecule `CN(C)S(=O)(=O)N1CCN(S(=O)(=O)c2ccccc2)CC1` came in with a z-score of -0.177.

In the case of `Cc1cccc(NC(=S)/N=C(\N)Nc2nc(C)c3ccc(C)cc3n2)c1`, the z-score came to -0.215.

With `COc1ccc(/C=C(/C(=O)c2ccc(Cl)cc2Cl)n2cncn2)cc1`, the z-score was 0.0171.

Molecule `COC(=O)c1ccc(/C=N/NC(=O)CC(=O)NCC(C)C)cc1` yielded a z-score of -0.0626.

For the molecule `Cc1ccsc1C(=O)NNC(=O)Nc1ccc(Cl)c(Cl)c1`, the z-score came to -0.13.

`COCCNC(=S)NNC(=O)c1ccco1` showed a z-score of 0.195.

As to `CC(=O)Nc1cccc(C(=O)OC(C(=O)c2ccc(C)cc2)c2ccccc2)c1` (centres undefined), the z-score is 0.508.

In the case of `CCOC(=O)c1c(NC(=O)CSc2nncs2)sc(C)c1-c1ccccc1`, the z-score was -0.117.

`Cc1ccc(NS(=O)(=O)c2cccc(C(=O)N/N=C/c3c(C)nn(-c4ccccc4)c3N3CCCC3)c2)c(C)c1` gave a z-score of -0.38.

Molecule `N#C/C(=C\c1c(N2CCC(C(N)=O)CC2)nc2ccccn2c1=O)C(=O)NCc1ccco1` displayed a z-score of -0.0915.

`O=C(NC1CCc2ccccc21)C1CCN(S(=O)(=O)c2ccc(-n3cnnn3)cc2)CC1` (centres undefined) gave a z-score of 0.204.

Turning to `CCOC(=O)c1c(NC(=O)CSc2nc3ccccc3s2)sc(C(C)=O)c1C`, the z-score turned out to be -0.129.

In the case of `Cc1ccc(CNC(=O)COc2ccccc2-c2ccccc2)cc1`, the z-score is -0.0564.

Take `N#Cc1ccccc1NC(=O)COC(=O)CSc1nc2ccccc2o1`: the z-score was -2.27.

In the case of `Fc1cc(Br)ccc1NC(=S)NCCc1ccccc1`, the z-score is 7.09 (active).

Molecule `Cc1cc(=O)n2[nH]c(-c3ccccc3)cc2n1` had a z-score of -0.312.

As for `O=C(NCc1ccc(Cl)cc1Cl)C(=O)N1CCCCC1`, the z-score was 0.112.

With `CC1(C)Cc2nc3sc4c(SCC(=O)NC(c5ccccc5)c5ccccc5)ncnc4c3cc2CO1`, the z-score is 0.0674.

For `CNC(=O)C1CC(=O)N(c2ccc(C)cc2)C1` (centres undefined), the z-score was 0.338.

In turn, `Cc1ccc(S(=O)(=O)N2CCC(C(=O)N3CCC[C@H]3C(=O)NCc3ccccc3)CC2)cc1` yielded a z-score of -0.265.

As for `CCN(CC)S(=O)(=O)c1ccc(N2CCOCC2)c(NS(=O)(=O)c2cc(C(C)(C)C)ccc2C)c1`, the z-score is -0.103.

Take `O=C(Cn1nc(Cc2ccncc2)c2ccccc2c1=O)N1CCN(C(=O)c2ccco2)CC1`: the z-score is 3.76 (active).

The molecule `CCOC(=O)C1=C(C)N=C2SC(C)C(=O)N2C1c1ccc(OCC)c(OCC)c1` (centres undefined) came in with a z-score of 0.125.

Molecule `CC(C/C=N/NC(=O)COc1cc(Cl)ccc1Cl)c1ccccc1` (centres undefined) gave a z-score of -0.0205.

As for `Cc1ccc(C(=O)N2CC(=O)Nc3ccc(F)cc3C2c2ccccc2)cc1[N+](=O)[O-]` (centres undefined), the z-score is -0.229.

`Cc1nnc(SCC(=O)NN2C(=O)NC3(CCCCC3)C2=O)s1` displayed a z-score of -0.0833.

In turn, `O=S(=O)(NCCCc1ccccc1)c1ccc(Cl)cc1` showed a z-score of -0.252.

In the case of `COc1ccc(CNC(=O)COC(=O)CCC2CCCCC2)cc1`, the z-score is -0.328.

Take `Cc1ccc(NC(=O)/C(C#N)=C/c2cc(C)n(-c3ccc(N4CCOCC4)c([N+](=O)[O-])c3)c2C)c(C)c1`: the z-score was -0.136.

In the case of `Cc1ccccc1NC(=S)NC(=O)c1cncc(Br)c1`, the z-score is 6.92 (active).

As for `COC(=O)c1cc(OC)c(OC)cc1NC(=O)Nc1ccc(OC)cc1OC`, the z-score was 3.48 (active).

`O=[N+]([O-])c1cc(Cl)cc(C2=NCCN2)c1` came in with a z-score of 0.173.

`CCN(CC)CCCNC(=O)C1c2ccccc2Oc2ccccc21` displayed a z-score of 0.199.

`O=C(CSc1nc(O)cc(=O)[nH]1)N1CCCc2ccccc21` showed a z-score of -0.65.

In turn, `COc1ccc(NC(=S)N/N=C2\CC(C)(C)Oc3ccc(OC)cc32)cc1` returned a z-score of -0.239.

As for `COc1cccc2sc(Nc3nc4ccc(NC(C)=O)cc4s3)nc12`, the z-score stood at -0.147.

`Cc1cccc(C(=O)NC(=S)N2CCN(C(=S)NC(=O)c3cccc(C)c3)CC2)c1` registered a z-score of 0.153.

Take `CCc1cc(-c2n[nH]c(=S)n2C(C)c2ccccc2)cs1` (centres undefined): the z-score came to 2.55.

Consider `COc1ccc(-n2c(COc3ccc4ccccc4c3)nnc2SCC(=O)NCc2ccco2)cc1`, for which the z-score was 0.832.

The molecule `COC(=O)c1cccc(NC(=O)c2cnoc2C)c1` came in with a z-score of -0.126.

Regarding `O=C(Nc1cccc2ccccc12)c1ccccc1NS(=O)(=O)c1cccc2cccnc12`, the z-score is -0.0553.

The molecule `COc1ccc(OCC(=O)NC(=S)Nc2ccc(S(=O)(=O)Nc3cc(OC)nc(OC)n3)cc2)cc1` showed a z-score of -0.254.

`Nc1nc(SCC(=O)N2CCc3ccccc32)[nH]c(=O)c1-c1ccccc1` had a z-score of 0.47.

Regarding `Cc1cc(N2CCOCC2)n2nc(C)c(-c3ccccc3)c2n1`, the z-score was 4.01 (active).

The molecule `CC1(C)Cc2cccc(OCC(=O)Nc3cccnc3)c2O1` gave a z-score of 0.958.
